Consider 36 molecules from the antibiotic and cytotoxicity screens of Wong et al. (2023).

Structures are written as SMILES. Among all 39,000 compounds or so, about 3,300 (8.5%) were called active. This excerpt belongs to a sample that is enriched for actives.

This test has as its system HepG2. The test is described as follows: cytotoxicity call (relative viability < 0.9). As to conditions: 10 µM.
Take `COc1ccc(C(=O)Nc2ccc(CN3C(=O)[C@]4(O[C@H](CC(=O)N(CCO)Cc5ccccc5)[C@@H]([Si](C)(C)c5ccc(OC)cc5)[C@@H]4C)c4ccccc43)cc2)cc1`: the cytotoxicity call is “inactive”.

For the molecule `COc1ccc(S(=O)(=O)Nc2ccc3c(c2)CC(=O)N([C@@H](C)CO)C[C@H](C)[C@@H](CN(C)Cc2ccncc2)O3)cc1`, the cytotoxicity call is “inactive”. Consider `CCS(=O)(=O)Nc1ccc2c(c1)C(=O)N(C)C[C@H](OC)[C@H](C)CN(CCC(F)(F)F)[C@@H](C)CO2`, for which the cytotoxicity call was “inactive”. Turning to `C[C@@H]1CN([C@H](C)CO)C(=O)c2cc(NC(=O)Nc3cccc4ccccc34)ccc2O[C@@H](C)CCCCO[C@H]1CN(C)Cc1ccc(C(F)(F)F)cc1`, the cytotoxicity call is “inactive”.

`O=C1CC[C@@H](C(=O)N2CSC[C@H]2C(=O)O)N1`: the cytotoxicity call was “inactive”. As to `Cc1noc(C)c1NC(=O)Nc1ccc2c(c1)C(=O)N([C@@H](C)CO)C[C@H](C)[C@@H](CN(C)Cc1ccc(C(F)(F)F)cc1)OCCCC[C@H](C)O2`, the cytotoxicity call was “inactive”. With `C[C@H](CO)N1C[C@H](C)[C@@H](CN(C)S(C)(=O)=O)Oc2c(NC(=O)NC3CCCCC3)cccc2C1=O` the entry was “inactive”; with `COC(=O)CC1C2(C)CC34OC5(C)OC6(C7C(=C(O)C(C)C)C(=O)OC(c8ccoc8)C7(C)C(OC(C)=O)C(OC(C)=O)C6(O5)C13C)C(OC(C)=O)C4(O)C2OC(=O)C(C)C` (stereo not given), “inactive”; with `COc1cc2c(cc1OC)-c1onc(-c3ccc(OCCO[Si](C(C)C)(C(C)C)C(C)C)cc3)c1CCCN(C[C@@H](C)O)CC2`, “inactive”.

For the molecule `CNC1CCC(c2ccc(Cl)c(Cl)c2)c2ccccc21.Cl` (stereo not given), the cytotoxicity call is “active”. `CCc1ccc(Nc2c3c(nc4ccccc24)CCCC3)cc1`: the cytotoxicity call was “active”. Next, `CNC[C@H]1OCCCC[C@@H](C)Oc2ccc(NC(=O)Nc3ccc(C(F)(F)F)cc3)cc2C(=O)N([C@@H](C)CO)C[C@H]1C`: “inactive”; `CCN1CCC(N(C)S(=O)(=O)c2cn(C)c(=O)n(C)c2=O)CC1`: “inactive”. Next, `COc1ccc(S(=O)(=O)N(C)C[C@@H]2Oc3ccc(NC(=O)Cn4cnnn4)cc3C(=O)N([C@H](C)CO)C[C@@H]2C)cc1`: “inactive”; `O=C(C[C@@H]1C[C@@H]2c3cc(NC(=O)c4ccc5c(c4)OCO5)ccc3O[C@@H]2[C@H](CO)O1)NCc1ccc(Oc2ccccc2)cc1`: “active”. In the case of `Cc1noc(C)c1S(=O)(=O)Nc1ccc2c(c1)C(=O)N([C@@H](C)CO)C[C@H](C)[C@@H](CN(C)C(=O)Nc1ccc(C(F)(F)F)cc1)OCCCC[C@H](C)O2`, the cytotoxicity call was “active”. Next, `C[C@H](CO)N1C[C@H](C)[C@@H](CN(C)C(=O)NC2CCCCC2)Oc2ccc(NC(=O)Cn3cnnn3)cc2C1=O`: “inactive”; `COc1ccc(NC(=O)O[C@H]2[C@H](OC(=O)Nc3ccccc3-c3ccccc3)[C@H](OC(=O)Nc3ccccc3-c3ccccc3)[C@@H](OC)O[C@@H]2COC(=O)NCCCCCC(=O)NO)cc1`: “inactive”; `COc1ccc(NC(=O)Nc2cccc3c2O[C@@H](CN(C)C(=O)Nc2ccc(C(F)(F)F)cc2)[C@H](C)CN([C@@H](C)CO)C3=O)cc1`: “inactive”.

Consider `C[C@@H]1CN([C@@H](C)CO)C(=O)Cc2cc(NC(=O)CCC(F)(F)F)ccc2O[C@@H]1CN(C)Cc1ccc(-c2ccccc2)cc1`, for which the cytotoxicity call was “inactive”. Take `C[C@@H]1CN([C@@H](C)CO)C(=O)Cc2cc(NC(=O)CCN3CCOCC3)ccc2O[C@H]1CN(C)C(=O)Nc1ccc2c(c1)OCO2`: the cytotoxicity call is “inactive”. Next, `Cc1ncc(NC(=O)c2cccc(C(F)(F)F)c2)cc1-c1cnc(OC2CCOCC2)c(N2CCOCC2)c1`: “inactive”; `C[C@H]1CN([C@@H](C)CO)C(=O)c2cc(C3=CCCC3)cnc2O[C@@H]1CN(C)S(=O)(=O)c1cn(C)cn1`: “inactive”; `C[C@H](CO)N1C[C@H](C)[C@H](CN(C)S(=O)(=O)c2cccs2)OCCCC[C@H](C)Oc2ccc(NC(=O)Nc3ccc(F)cc3)cc2C1=O`: “inactive”. As to `CN(CC(=O)Nc1cccc(S(=O)(=O)N2CCOCC2)c1)CC(=O)Nc1ccc(Cl)c(C(F)(F)F)c1`, the cytotoxicity call is “inactive”. Take `C[C@H]1CCCCO[C@H](CN(C)S(=O)(=O)c2cccs2)[C@@H](C)CN([C@@H](C)CO)C(=O)c2cc(NC(=O)Nc3ccc(F)cc3)ccc2O1`: the cytotoxicity call was “inactive”. Next, `COc1ccc(NC(=O)Nc2ccc3c(c2)C(=O)N([C@H](C)CO)C[C@H](C)[C@@H](CN(C)CC2CC2)OCCCC[C@H](C)O3)cc1`: “inactive”; `C[C@@H]1CCCCO[C@H](CN(C)C(=O)Nc2cccc3ccccc23)[C@H](C)CN([C@H](C)CO)C(=O)c2cc(NC(=O)Cc3ccccc3)ccc2O1`: “active”. Next, `Cc1ccc(S(=O)(=O)N(C)C[C@@H]2Oc3c(NC(=O)c4cnccn4)cccc3C(=O)N([C@@H](C)CO)C[C@@H]2C)cc1`: “inactive”. As for `COc1ccc2c3c(n(c2c1)C)[C@@H](CO)N(C[C@]13CCN(CC1)CC1CCOCC1)C(=O)Cc1ccccn1`, the cytotoxicity call was “inactive”. With `Cc1ccc(S(=O)(=O)N(C)C[C@@H]2OCCCC[C@H](C)Oc3ccc(NS(=O)(=O)c4ccc(Cl)cc4)cc3C(=O)N([C@@H](C)CO)C[C@@H]2C)cc1` the entry was “active”. With `O=c1cc[nH]c(C(F)(F)F)n1` the entry was “inactive”. In the case of `C[C@@H]1CCCCO[C@@H](CN(C)Cc2ccc(C(F)(F)F)cc2)[C@@H](C)CN([C@H](C)CO)C(=O)c2cc(NC(=O)NC3CCCCC3)ccc2O1`, the cytotoxicity call is “inactive”.

On to `CO[C@@H]1CN(C)C(=O)c2ccc(NS(=O)(=O)c3cn(C)cn3)cc2OC[C@@H](C)N(CC2CC2)C[C@H]1C`, for which the cytotoxicity call was “inactive”.

For `NCCC(=O)N[C@@H](Cc1cnc[nH]1)C(=O)O.[Zn+3]`, the cytotoxicity call is “inactive”. Regarding `CC(=O)N(O)CCCCCNC(=O)CC(O)(CC(=O)NCCCCCN(O)C(C)=O)C(=O)O`, the cytotoxicity call is “inactive”.
